# Measurements published in the supplement of paper PMC6555819.
# Legend:
# Assay in all cases: PBM binding z-score (relative to random genomic background probes); higher = stronger binding; sequences stand for … in GC…GCGATTGACAGCGTAGAATGAAGG
# [1] = system: FXR:RXRa (NR concentration 270 nM, RXRa partner concentration 90 nM)
# Summary of the method: (§1)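 Scanned fluorescence from custom Agilent 4×180K protein-binding microarrays was regression-normalized. Binding z-scores use random background probes as reference. Ligand-free nuclear receptor dimers were incubated on the arrays for 1 h and detected with antibodies against each partner (one per run).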
# [2] = system: LXRa:RXRa (NR concentration 270 nM, RXRa partner concentration 90 nM)
# Summary of the method: as §1
# [3] = system: LXRa homodimer (NR concentration 270 nM)
# Summary of the method: as §1
# [4] = system: LXRb:RXRa (NR concentration 270 nM, RXRa partner concentration 90 nM)
# Summary of the method: as §1
# [5] = system: LXRb homodimer (NR concentration 270 nM)
# Summary of the method: as §1
# [6] = system: PPARa:RXRa (NR concentration 270 nM, RXRa partner concentration 90 nM)
# Summary of the method: as §1
# [7] = system: PPARg:RXRa (NR concentration 180 nM, RXRa partner concentration 90 nM)
# Summary of the method: as §1
# [8] = system: PPARg:RXRa 270nM:90nM, anti-RXR (NR concentration 270 nM, RXRa partner concentration 90 nM)
# Summary of the method: as §1
# [9] = system: PPARg:RXRa 30nM:10nM, anti-RXR (NR concentration 30 nM, RXRa partner concentration 10 nM)
# Summary of the method: as §1
# [10] = system: PPARg:RXRa 90nM:30nM, anti-RXR (NR concentration 90 nM, RXRa partner concentration 30 nM)
# Summary of the method: as §1
# [11] = system: PPARg:RXRa DBDmut IVT, anti-RXR (DBD mutation: RXRa K156A/R161A, NR concentration 270 nM, RXRa partner concentration 90 nM)
# Summary of the method: as §1
# [12] = system: PPARg:RXRa IVT, anti-PPARg (NR concentration 270 nM, RXRa partner concentration 90 nM)
# Summary of the method: as §1
# [13] = system: PPARg DBDmut:RXRa IVT, anti-PPARg (DBD mutation: PPARg1 K132A/R137A, NR concentration 270 nM, RXRa partner concentration 90 nM)
# Summary of the method: as §1
# [14] = system: PPARg DBDmut IVT, anti-PPARg (DBD mutation: PPARg1 K132A/R137A, NR concentration 270 nM)
# Summary of the method: as §1
# [15] = system: PPARg homodimer (NR concentration 180 nM)
# Summary of the method: as §1
# [16] = system: PXR:RXRa (NR concentration 270 nM, RXRa partner concentration 90 nM)
# Summary of the method: as §1
# [17] = system: PXR homodimer (NR concentration 270 nM)
# Summary of the method: as §1
# [18] = system: RARa:RXR (NR concentration 270 nM, RXRa partner concentration 90 nM)
# Summary of the method: as §1
# [19] = system: RARa homodimer (NR concentration 270 nM)
# Summary of the method: as §1
# [20] = system: RARb:RXRa (NR concentration 270 nM, RXRa partner concentration 90 nM)
# Summary of the method: as §1
Sequence,PBM binding z-score [1],PBM binding z-score [2],PBM binding z-score [3],PBM binding z-score [4],PBM binding z-score [5],PBM binding z-score [6],PBM binding z-score [7],PBM binding z-score [8],PBM binding z-score [9],PBM binding z-score [10],PBM binding z-score [11],PBM binding z-score [12],PBM binding z-score [13],PBM binding z-score [14],PBM binding z-score [15],PBM binding z-score [16],PBM binding z-score [17],PBM binding z-score [18],PBM binding z-score [19],PBM binding z-score [20]
TCTCGGAGGACACGAAGGTCAGCGCTTTCCAGAG,1.84,1.77,0.379,1.68,-0.754,2.31,0.453,2.02,2.12,1.93,1.48,1.41,-0.389,-0.884,2.23,2.49,0.985,3.06,0.313,3.95
GCTGCTAGGTCAGGATGGTCAGCTAACGGGTACG,0.825,0.646,-0.251,0.268,-0.621,1.6,0.968,1.04,-0.242,0.479,2.74,3.02,-0.328,-0.66,0.599,0.108,-0.722,0.555,-0.167,
TAGCCAAGGTCATTCAGGGGCCAGTATAGAAAGC,7.35,5.84,1.66,4.6,2.35,5.19,4.6,4.81,1.47,3.17,1.73,3,1.11,0.966,3.14,4.91,1.43,5.72,0.389,5.06
CAAACTAGGTCAAAGGTCAAAGTAGAGCCAACCA,8.58,7.15,5.51,7.55,2.88,7.99,13.8,11.5,13,13.8,8.23,9.26,5.64,3.48,4.85,7.02,2.18,8.45,2.42,
CCTAGCAGGCCAGGTTCACTCAAGCATTTCGCTT,0.117,0.554,-0.238,0.666,-0.142,0.874,-0.212,-0.0179,-0.854,-0.512,0.866,-0.316,-1.77,-0.982,-0.179,0.776,0.391,0.488,-0.298,0.579
AGTCAAAGTTCATCTAGGTAACGAAAGATATGCT,6.43,5.78,4.68,3.86,1.83,5.26,7.04,6.66,3.55,5.72,0.744,4.11,1.97,1.3,3.18,5.26,6.53,4.34,2.16,5.15
CGTCTAAGGTCAGCAGGTCAGTGAAAGCGACGTG,6.71,4.48,0.785,3.61,0.0498,5.3,4.86,5.46,1.6,4.03,3.72,3.7,0.756,0.144,5.12,4.16,0.612,5.94,2.05,
CAAACCAGGTCACGAAAGGTCAAAGTCGAATGAC,7.94,8.2,8.63,7.45,3.02,6.66,9.2,7.84,5.15,7.6,6.74,7.37,0.599,1.79,6.46,7.33,5.57,8.04,4.58,5.74
CGAACTAGGTCATCGAGGACAGTGAATACATTGA,4.22,2.59,0.3,1.9,-0.0709,4.86,7.79,6.42,4.26,6.2,8.15,8.47,2.12,2.09,1.73,2.62,2.57,2.26,0.951,4
CCTCGGAGGACAGAAGGTCAGATCTGTCCGCTTT,1.34,1.57,0.283,1.25,-0.347,1.62,0.155,0.812,-0.772,0.0725,0.207,-0.0702,-0.934,-1.55,1.35,1.65,-0.42,1.98,0.321,
CTCGAAAGGTCGGTTGAGGTGACTATACGGATAA,3.63,1.84,-0.14,1.58,0.0463,2.63,0.621,1.11,0.252,0.639,0.163,1.15,0.145,0.106,0.89,3.61,0.00293,2.11,0.415,
CCTTACGGGTCCCTGACAGGTTATAGCATTTGGA,-0.274,-0.086,0.128,-0.0575,-0.647,0.0699,0.112,-0.345,-0.32,-0.402,-0.486,-0.544,-1.04,-1.23,0.149,-0.106,-0.274,-0.0622,0.466,0.205
CCTACTGGGCGACGAAAGGTCATTGATTCAGTGA,3.21,3.92,4.32,3.94,-0.175,4.31,2.37,3.74,1.35,2.73,1.64,2.57,-0.823,-0.515,1.98,4.56,0.841,4.47,0.351,3.75
TATCCTAGGTCAGATCGGGCCAGTATACGCTATA,2.81,3.67,2.41,2.2,1.81,2.49,1.46,2.04,0.691,1.56,2.51,3.41,1.32,1.4,1.11,1.82,0.14,1.8,0.0561,3.33
TCTCGGAGGACACGAAACGTCAGAGCTCGACATC,0.138,-0.218,-0.617,-0.347,-0.872,-0.13,0.395,0.915,2.04,1.4,1.4,0.0714,-0.35,-0.247,-0.276,-0.408,-0.586,-0.175,-0.713,1.25
ATCGAAAGGTCGCAGGTGAGTATACCCACCCGAA,4.98,3.65,0.17,2.74,0.436,5.01,4.34,4.73,1.5,3.31,0.692,2.78,1.46,0.551,1.95,2.89,0.199,3.82,0.721,4.09
CGAACTAGGTCAACGACAGTGAATCTCCGCACGC,3.59,2.08,0.0952,1.47,-0.0209,4.54,7.37,6.13,3.91,5.64,7.66,7.96,4.33,5.05,2.87,0.983,-0.0485,1.99,-0.0648,3.83
